Reference: PubChem BioAssay AID485364 (National Center for Advancing Translational Sciences (NCATS), 2010)
The whole screen tested about 360,000 compounds, of which about 11,000 (3.1%) were called active. Roughly 4% stayed inconclusive and do not appear here. Many of the other results were omitted from the sample, so actives are more common in it than they were. A number with no mark means an inactive call. Calls come from the whole dose curve; as a rule, active = well fitted inhibition curve with a large enough effect; inconclusive = small, poorly fitted or top-dose-only effect; inactive = no such curve, though single readings can be large or run the other way.

The compounds below were run against Schistosoma mansoni thioredoxin glutathione reductase (TGR) (UniProt Q962Y6) (assay: qHTS Assay for the Inhibitors of Schistosoma Mansoni Peroxiredoxins). Conditions: purified TGR, DTNB reduction, TNB absorbance 405 nm; series mostly up to 114 µM; activity change, negative = inhibition: at the top concentration.
Outline: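 TGR 20 nM + NADPH 100 uM (dispensed conc.), cpd preinc 15 min RT; start with NADPH (500 uM addition) then DTNB (15 mM addition). Kinetic TNB absorbance, 405 nm filter. Four-parameter Hill fit across titration.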
% is set by controls: 0 for no effect and ±100 for the full control effect; potency is the fitted concentration of half-maximal effect.
Note: nearly all actives have a fitted effect of over 60% in size.

Point of comparison: `Cc1nnc(SCC(=O)NCc2ccccc2Cl)c2nn(-c3ccccc3)c(C)c12`, “activity change, negative = inhibition” value -12.2%. Against it:
- COc1cccc(N2CCN(S(=O)(=O)c3ccc4c(c3)CCCN4C(C)=O)CC2)c1 — higher, -11.5%
- O=C(Nc1nnc(C2CC(=O)N(c3ccc(Cl)cc3)C2)s1)c1ccco1 (configuration not stated) — higher, 2.36%
- Cc1ccc(S(=O)(=O)c2cn(Cc3ccccc3)c3cc(N4CCCC4)c(F)cc3c2=O)c(C)c1 — higher, 7.14%
- COc1cc(C(=O)N2CCN(C(=O)COc3cccc(C)c3)CC2)cc(OC)c1OC — higher, 4.7%
- CC1CCN(S(=O)(=O)c2ccc3c(ccn3CCC(=O)NCc3ccc(N(C)C)cc3)c2)CC1 — higher, 5.15%
- Cc1ccc(NC(=O)c2cc(S(=O)(=O)NCCC3=CCCCC3)ccc2F)cc1C — higher, 0.318%
- CCOc1ccc(OCC)c(NC(=O)c2cc(C)nc3c2c(C)nn3-c2cccc(Cl)c2C)c1 — higher, 4.25%
- O=C(/C=C/c1ccccc1)N1CCN(Cc2cc(=O)n3nc(-c4ccccc4F)sc3n2)CC1 — higher, -0.0658%
- Cn1c(C(=O)N2CCC(C(N)=O)CC2)cc2c(=O)n(C)c3ccccc3c21 — lower, -27.2%
- CCOc1ccc(CCNC(=O)c2cc3c(=O)n(C)c4ccccc4c3n2C)cc1 — higher, -0.834%
- O=C(c1ccc2c(c1)N(Cc1ccc(Cl)cc1)C(=O)c1ccccc1S2(=O)=O)N1CCCCC1 — higher, -0.822%
- CCOc1ccc(C(=O)/C=C/c2cn(CC(O)CN3CCCCCC3)c3ccccc23)cc1 (configuration not stated) — higher, 1.21%
- Cc1ccc(Cn2c(CNC(=O)Cc3cccc(C)c3)nc3cccnc32)cc1 — higher, -0.581%
- COc1ccc(C(=O)NC2CCCc3c2cnn3-c2cccc(C)c2C)c(OC)n1 (configuration not stated) — higher, 2.99%
- Cn1nccc1C(=O)NC1CCCc2c1cnn2-c1ccccc1F (configuration not stated) — lower, -27.8%
- Clc1ccc2c(c1)C1=C(C(c3ccncc3)O2)C(c2ccc(Br)cc2)n2ncnc2N1 (configuration not stated) — higher, 5.87%
- Cc1cccc(OCCSc2nc3ccccc3n2CC(=O)N2CCCCC2)c1C — higher, -10.3%
- COc1ccc(CCN=C2SCC(=O)N2Cc2ccccc2)cc1OC — higher, 4.58%
- COC(=O)C1=C(c2ccc(F)cc2OCc2ccccc2)C[C@@H]2CC[C@H]1N2C(=O)NCc1ccc(OC)c(OC)c1 — higher, -1.65%
- CCCOc1ccc(C2c3c(-c4ccccc4O)n[nH]c3C(=O)N2Cc2cccnc2)cc1 (configuration not stated) — lower, -17.8%
- CC(=O)Nc1ccc(S(=O)(=O)NC2(C(F)(F)F)C(=O)Nc3c2c(=O)[nH]c(=O)n3Cc2ccccc2)cc1 (configuration not stated) — higher, -3.62%
- CC(=O)Nc1ccc(NS(=O)(=O)c2ccc3c(c2)NC(=O)CC(=O)N3)cc1 — higher, 4.91%
- CCOC(=O)c1cc(-c2ccc(OC)c(S(=O)(=O)Nc3ccc(OC)cc3OC)c2)on1 — higher, -0.0619%
- CCOC(=O)c1ccc(NC(=O)Cn2c(=O)cc(C)c3c(C)nn(-c4cccc(F)c4)c32)cc1 — higher, 17.8%
- O=C(COC(=O)Cn1cnc2ccccc2c1=O)NCc1ccccc1Cl — higher, 2.84%
- COCc1cc(C(C)=O)ccc1OC — lower, -22.1%
- CC(Sc1oc(-c2ccco2)nc1S(=O)(=O)c1ccc(Br)cc1)c1ccccc1 (configuration not stated) — higher, -2.2%
- COc1ccc(NC(=O)C2CCN(c3ccc(Sc4ccc(C)cc4)nn3)CC2)c(OC)c1 — higher, -1.89%
- Cc1nnc(SCc2cc(=O)c3cc(F)ccc3[nH]2)n1C — higher, 1.82%
- CCOC(=O)c1ccccc1NC(=S)N1CCC(C(N)=O)CC1 — higher, 3.23%
- COC(=O)c1cc(C)sc1NC(=O)CC1Nc2ccccc2NC1=O (configuration not stated) — lower, -27.8%
- CN1CCN(C2(CNC(=O)COc3ccc(C(C)(C)C)cc3)CCCCC2)CC1 — higher, -2.57%
- Cc1ccc2nc(N3CCN(c4cccc(Cl)c4)CC3)c3nnnn3c2c1 — higher, 0.987%
- COc1ccc(Cn2ccn(Cc3cccc(OC)c3)c(=O)c2=O)cc1 — higher, -8.54%
- CCCCc1nn2c(=O)cc(COC(=O)c3cccc(NC(=O)COc4ccccc4)c3)nc2s1 — higher, -9.99%
- Cc1ccc(C(C(=O)NCc2ccco2)N(CC2CCCO2)C(=O)Cn2nnc3ccccc32)cc1 (configuration not stated) — higher, -9.71%
- O=C(NCc1ccco1)C(c1ccncc1)N(C(=O)Cn1nnc2ccccc21)c1ccccc1 (configuration not stated) — higher, -2.1%
- Cc1ccc(OCCSc2nc(-c3cccs3)nc3cc(=O)[nH]n23)cc1Cl — higher, 1.7%
- Cc1ccc(-c2nc3ccccn3c2Nc2c(C)cccc2C)o1 — lower, -13.2%
- COc1cc(Cl)c(C)cc1NC(=O)CCc1nc2cccnc2n1Cc1cccs1 — lower, -18.2%
- O=c1[nH]c(CSc2ncc(-c3ccc(F)cc3)n2Cc2ccco2)nc2ccccc12 — higher, 0%
- CCC(C)n1c(-c2cc(OC)c(OC)c(OC)c2)nc2nc3ccccc3nc21 (configuration not stated) — higher, 7.25%
- Cc1ccc(NC(=O)C2CCN(S(=O)(=O)c3cc(-c4noc(C)n4)ccc3C)CC2)c(C)c1 — higher, 12.2%
- FC(F)(F)c1cc(Nc2nc3ccccc3c3nncn23)ccc1Cl — higher, -2.28%
- COC(=O)CCNc1ccc2c(c1)OCCO2 — higher, -0.529%
- O=C(COc1ccc(Cl)cc1)Nc1ccc2c(c1)OCO2 — higher, 0.171%
- Cc1ccc(NC(=O)CSc2nnc3[nH]c(=O)cc(C)n23)cc1Cl — higher, 8.4%
- Cc1oc2c(c1C(=O)Nc1ccc(F)c(F)c1)C1=NCCN1C=N2 — higher, -3.92%
- CC1CN(S(=O)(=O)c2ccc(C(=O)Nc3sccc3C(N)=O)cc2)CC(C)O1 (configuration not stated) — higher, -7.24%
- COc1cc(OC)cc(C(=O)OCC(=O)Nc2sccc2C(N)=O)c1 — higher, 3.69%
- O=C(CCN1C(=O)c2ccccc2C1=O)Nc1cccc(F)c1 — higher, -6.14%
- O=C(OCCN1C(=O)c2ccccc2C1=O)Oc1ccccc1 — higher, 0.761%
- Cc1ccc(CCNC(=O)C2CCN(c3nnc(-n4cccc4CNc4ccc(C)cc4)s3)CC2)cc1 — higher, -9.8%
- COc1ccc(-c2noc(-c3ccc(N4CCN(c5ccccc5)CC4)c([N+](=O)[O-])c3)n2)cc1OC — lower, -19%
- O=C(NCCc1ccccc1)C(=O)NCC(c1ccco1)S(=O)(=O)c1ccccc1 (configuration not stated) — lower, -18.7%
- COc1ccc(S(=O)(=O)NC(CC(=O)NCc2ccccc2OC)c2ccco2)cc1 (configuration not stated) — lower, -21.5%
- COc1ccc(S(=O)(=O)N(CC(=O)NCc2ccco2)c2ccc(F)cc2)cc1 — higher, -7.27%
- O=C(NCc1ccncc1)C(=O)NCc1ccco1 — lower, -12.9%
- COC(=O)c1cnc(N2CCN(c3ccccc3OC)CC2)c2ccccc12 — higher, 4.26%
- Cc1ccc(F)cc1S(=O)(=O)N1CCC(c2nc3ccccc3s2)CC1 — higher, -1.44%
- Cc1ccc2c(c1)N(C(=O)CCC(=O)NCc1ccccc1F)CC(C)O2 (configuration not stated) — higher, 5.57%
- CC(=O)N1CCCc2cc(S(=O)(=O)N3CCC(C(=O)NCc4ccc(C)cc4)CC3)ccc21 — higher, -3.6%
- O=S(=O)(NCCc1nnc2ccc(SCc3ccc(Cl)cc3Cl)nn12)c1ccccc1 — higher, 6.82%
- O=C(NCC(c1ccc(Cl)cc1)N1CCOCC1)c1ccccc1F (configuration not stated) — higher, -1.87%
- CCOc1cccc(NC(=O)c2ccc(F)c(S(=O)(=O)N(CC)c3cccc(C)c3)c2)c1 — higher, 1.56%
- CCOc1ccc(C2c3[nH]c4ccccc4c3CCN2Cc2cccn2-c2ncccn2)cc1 (configuration not stated) — lower, -22.4%
- O=C(c1cn2ccccc2n1)N1CCc2c([nH]c3ccccc23)C1c1ccccn1 (configuration not stated) — lower, -15.2%
- Cc1ccc(NC(=O)CSc2nc3c([nH]c4ccccc43)c(=O)n2-c2ccccc2)c(C)c1 — higher, -3.56%
- CCc1c(C)sc(NC(=O)C2c3ccccc3Oc3ccccc32)c1C(=O)OC(C)C — higher, 1.16%
- CCOc1ccc(-c2nc(C)sc2CC(=O)O)cc1 — higher, -9.36%
- CCOC(=O)C(=O)Nc1nc(-c2ccccc2)c(CC)s1 — higher, 2.86%
- Cc1ccc(-c2cn3c(n2)sc2cc(C(=O)NCc4cccs4)ccc23)c(C)c1 — higher, 6.11%
- COc1ccc(NC(=O)CSc2nccn2C2CCCC2)cc1OC — higher, -4.83%
- CCOc1ccc(-c2nonc2NC(=O)c2oc3ccc(CC)cc3c2C)cc1 — higher, -2.35%
- CN(C(=O)CSc1nc2ccc(NC(=O)COc3ccccc3)cc2s1)c1ccccc1 — higher, 0.0897%
- Cc1cc(C)c(NC(=O)CN2C(=O)c3cccnc3Oc3ccc(Cl)cc32)c(C)c1 — higher, 1.99%
- CCNC(=O)Cn1nc(C)n2c(cc3c(OC)cccc32)c1=O — higher, 1.79%
- O=C(Nc1ccc(Cl)cc1)c1cccc(OC(=S)N2CCOCC2)c1 — higher, 6.44%
- O=C(Nc1ccc(N2CCOCC2)cc1)c1ccc2c(c1)OCO2 — higher, 3%

With `CCN1CCCC1CNC(=O)c1cc2c(=O)n(C)c3ccccc3c2n1C` (configuration not stated) the Potency was 50.1 µM (active).
For `Cc1cc(C(=O)NC2CCCc3c2cnn3-c2cccc(C)c2C)c(C)o1` (configuration not stated), the Potency was 35.5 µM (active).
With `Brc1ccc(C2=CC(c3ccco3)n3ncnc3N2)cc1` (configuration not stated) the Potency was 17.8 µM (active).
`COc1cc(C2CC(=O)N3CN(Cc4ccccc4)CSC3=C2C#N)ccc1OCc1ccccc1` (configuration not stated) was tested, and the Potency was 8.91 µM (active).
`CC(=O)Nc1ccc(S(=O)(=O)NC2(C(F)(F)F)C(=O)NC(C)=C2C#N)cc1` (configuration not stated) was tested, and the Potency was 39.8 µM (active).
With `COc1ccc(C(C)=O)cc1COC(=O)Cn1cnc2ccccc2c1=O` the Potency was 39.8 µM (active).
In the case of `CCOC(=O)c1ccccc1NC(=O)CC1Nc2ccccc2NC1=O` (configuration not stated), the Potency is reported as 39.8 µM (active).
With `COc1ccccc1N(C(=O)Cn1nnc2ccccc21)C(C(=O)NCc1ccco1)c1ccc(C)o1` (configuration not stated) the Potency was 44.7 µM (active).
For `Clc1cccc(-c2nc3nc4ccccc4nc3n2Cc2ccco2)c1`, the Potency was 17.8 µM (active).
`CCOc1ccc(NCCC(=O)c2ccc3c(c2)OCO3)cc1` was tested, and the Potency was 1.41 µM (active).
`NC(=O)c1ccsc1NC(=O)c1ccco1` was tested, and the Potency was 44.7 µM (active).
In the case of `O=C1c2ccccc2C(=O)N1CCC(O)C[N+](=O)[O-]` (configuration not stated), the Potency is reported as 28.2 µM (active).
For `O=C(NCc1ccccc1)C(=O)NCC(c1ccco1)S(=O)(=O)c1ccc(Cl)cc1` (configuration not stated), the Potency was 50.1 µM (active).
For `COc1ccccc1CNC(=O)C(=O)NCC(c1ccco1)S(=O)(=O)c1ccc(F)cc1` (configuration not stated), the Potency was 10 µM (active).
`c1ccc(C2c3[nH]c4ccccc4c3CCN2Cc2cccn2-c2cccnc2)nc1` (configuration not stated) was tested, and the Potency was 15.8 µM (active).
In the case of `C/C(=N/Nc1nc(-c2ccccc2)c(CC(=O)O)s1)c1ccccc1`, the Potency is reported as 0.316 µM (active).
For `CC(=O)Oc1cccc(N2C(=O)CC(Nc3ccc(N4CCOCC4)cc3)C2=O)c1` (configuration not stated), the Potency was 22.4 µM (active).
